Where “and” joins values, the source holds several entries; their conditions need not be identical. Equal entries are not always repeated. Inconclusive results are not listed. Calls of active or inactive are those of the source. Unless noted, calls follow the shape of the dose curve; as a rule, active = well fitted curve in the direction sought with a large enough effect; inconclusive = small, poorly fitted or top-dose-only effect, or another doubt; inactive = no such curve, though single readings can be large; an effect the other way counts as inactive or inconclusive.
What was measured:
[1] = qHTS profiling for inhibitors of Plasmodium falciparum proliferation (AID 504749); also: potency is read from the fitted curve at half-maximal effect;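 as to activity, negative = inhibition: 0% = DMSO vehicle and full inhibition = artemisinin control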; as to all read-outs here: nearly all actives have a fitted effect of over 60% in size; settings: P. falciparum in erythrocytes, SYBR Green DNA, 72 h; for activity, negative = inhibition: at 28.7 µM (top of the series)
Outline: (§1)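 Quantitative HTS: compounds pinned into medium, infected erythrocytes added (0.3% parasitemia, 2.5% hematocrit), 72 h culture at 37 C under 5% CO2. Saponin/Triton lysis with SYBR Green I, overnight RT, then fluorescence read.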

3D7 = assay: as above; settings: P. falciparum in erythrocytes, SYBR Green DNA, 72 h; series mostly up to 28.7 µM
Outline: as §1

7G8 = assay: as above; settings: P. falciparum in erythrocytes, SYBR Green DNA, 72 h; series mostly up to 28.7 µM
Outline: as §1

AA1029 = assay: as above; settings: P. falciparum in erythrocytes, SYBR Green DNA, 72 h; series mostly up to 28.7 µM
Outline: as §1

AS120 = assay: as above; settings: P. falciparum in erythrocytes, SYBR Green DNA, 72 h; series mostly up to 28.7 µM
Outline: as §1

ATS189 = assay: as above; settings: P. falciparum in erythrocytes, SYBR Green DNA, 72 h; series mostly up to 28.7 µM
Outline: as §1

ATS95 = assay: as above; settings: P. falciparum in erythrocytes, SYBR Green DNA, 72 h; series mostly up to 28.7 µM
Outline: as §1

C2A = assay: as above; settings: P. falciparum in erythrocytes, SYBR Green DNA, 72 h; series mostly up to 28.7 µM
Outline: as §1

[2] = Dual reporter qHTS for antagonist of Pregnane X Receptor (hPXR) against the NCATS DSHEA and TCM libraries: Fluorescence Readout (AID 1920061); settings: PXR dual reporter cells, antagonist mode; series mostly up to 40 µM; also: 0% is about no effect
Outline: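 hPXR-Luc HepG2 cells exposed 24 h at 37 C to compounds with 2 uM rifampicin in antagonist mode; luciferase luminescence measured by ONE-Glo, with CellTiter-Fluor viability read beforehand.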

[3] = qHTS for identification of novel therapeutic agents for treatment of microphthalmiaassociated transcription factor (MiT) renal cell carcinoma (RCC) (AID 1963991; calls by dose curve; also: potency is read from the fitted curve at half-maximal effect); settings: CellTiter-Glo, 48 h; for z-score: stronger effect = lower value
Outline: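 Three TFE3-fusion RCC lines (UOK109, UOK124, UOK145), 500 cells/well in complete medium, were treated with MIPE 4.0 compounds for 48 hours at 37 C. Viability was by CellTiter-Glo luminescence, normalized to DMSO (100%) and empty wells (0%); curves fitted over 11 concentrations.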

COP(=S)(OC)Oc1ccc(Sc2ccc(OP(=S)(OC)OC)cc2)cc1
inactive: activity, negative = inhibition ([1]; parasite line A) 7.58% | activity, negative = inhibition ([1]; parasite line B) 4.24% | Potency (3D7) | Potency (7G8) | Potency (AA1029) | Potency (AS120) | Potency (ATS189) | Potency (ATS95) | Potency (C2A)

CC(C)(O)C(Cl)(Cl)Cl
active: Potency ([1]; parasite line A) 11.2 µM | Potency ([1]; parasite line B) 12.6 µM | Potency (3D7) 2 µM | Potency (7G8) 316 nM | Potency (AA1029) 12.6 µM | Potency (AS120) 4.47 µM | Potency (ATS189) 3.16 µM | Potency (ATS95) 10 µM

COc1ccc(C(=O)N2CCCC2=O)cc1
inactive: activity, negative = inhibition ([1]; parasite line A) 4.48% | activity, negative = inhibition ([1]; parasite line B) 11% | Potency (3D7) | Potency (7G8) | Potency (AA1029) | Potency (AS120) | Potency (ATS189) | Potency (ATS95) | Potency (C2A)

C[C@]12C=CC(=O)C=C1CC[C@@H]1[C@@H]2CC[C@@]2(C)[C@H]1CC[C@]2(C)O
inactive: activity, negative = inhibition ([1]; parasite line A) 0.454% | activity, negative = inhibition ([1]; parasite line B) 5.05% | Potency (3D7) | Potency (7G8) | Potency (AA1029) | Potency (AS120) | Potency (ATS189) | Potency (ATS95) | Potency (C2A)

CCOC(=O)NC(O)C(Cl)(Cl)Cl (stereo unspecified)
inactive: activity, negative = inhibition ([1]; parasite line A) 5.94% | activity, negative = inhibition ([1]; parasite line B) 0.346% | Potency (3D7) | Potency (7G8) | Potency (AA1029) | Potency (AS120) | Potency (ATS189) | Potency (ATS95) | Potency (C2A)

CCCCCCCCC(=O)NCc1ccc(O)c(OC)c1
inactive: activity, negative = inhibition ([1]; parasite line A) -0.439% | activity, negative = inhibition ([1]; parasite line B) 7.79% | Potency (3D7) | Potency (7G8) | Potency (AA1029) | Potency (AS120) | Potency (ATS189) | Potency (ATS95) | Potency (C2A)

C[C@]12CC[C@H](O)CC1=CC[C@@H]1[C@@H]2CC[C@]2(C)C(=O)CC[C@@H]12
inactive: outcome [2]

CN1C(=O)CN=C(c2ccccc2)c2cc([N+](=O)[O-])ccc21
inactive: activity, negative = inhibition ([1]; parasite line A) 1.56% | activity, negative = inhibition ([1]; parasite line B) -3.67% | Potency (3D7) | Potency (7G8) | Potency (AA1029) | Potency (AS120) | Potency (ATS189) | Potency (ATS95) | Potency (C2A)

Cc1ncc2n1-c1ccc(Cl)cc1C(c1ccccc1F)=NC2
inactive: activity, negative = inhibition ([1]; parasite line A) 7.97% | activity, negative = inhibition ([1]; parasite line B) -15.6% | Potency (3D7) | Potency (7G8) | Potency (AA1029) | Potency (AS120) | Potency (ATS189) | Potency (ATS95) | Potency (C2A)

CC[n+]1c(-c2ccccc2)c2cc(N)ccc2c2ccc(N)cc21
active: Potency ([1]; parasite line A) 158 nM and 447 nM | Potency ([1]; parasite line B) 112 nM and 316 nM | Potency (3D7) 158 nM and 251 nM | Potency (7G8) 39.8 nM and 70.8 nM | Potency (AA1029) 112 nM and 355 nM | Potency (AS120) 100 nM and 282 nM | Potency (ATS189) 141 nM and 708 nM | Potency (ATS95) 126 nM and 355 nM | Potency (C2A) 251 nM and 355 nM

Oc1c(Br)cc(Br)cc1Br
inactive: activity, negative = inhibition ([1]; parasite line A) 0.526% | activity, negative = inhibition ([1]; parasite line B) -0.833% | Potency (3D7) | Potency (7G8) | Potency (AA1029) | Potency (AS120) | Potency (ATS189) | Potency (ATS95) | Potency (C2A)

CC(C)C(Br)C(=O)NC(N)=O (stereo unspecified)
inactive: activity, negative = inhibition ([1]; parasite line A) 10.2% | activity, negative = inhibition ([1]; parasite line B) 11.6% | Potency (3D7) | Potency (7G8) | Potency (AA1029) | Potency (AS120) | Potency (ATS189) | Potency (ATS95) | Potency (C2A)

C[N+](C)(C)CCOC(=O)C(O)(c1ccccc1)c1ccccc1
inactive: activity, negative = inhibition ([1]; parasite line A) 12.8% | activity, negative = inhibition ([1]; parasite line B) 7.74% | Potency (3D7) | Potency (7G8) | Potency (AA1029) | Potency (AS120) | Potency (ATS189) | Potency (ATS95) | Potency (C2A)

C[C@@H]1C[C@@H]([C@H](O)CC2CC(=O)NC(=O)C2)C(=O)[C@@H](C)C1
active: Potency ([3]; TFE3-RCC UOK109 viability) 0.0469 µM
-1.24: z-score ([3]; TFE3-RCC viability, measured here: UOK145 Z-AUC)
-2.25: z-score ([3]; TFE3-RCC UOK109 viability, measured here: UOK109 Z-AUC)
-1.12: z-score ([3]; TFE3-RCC viability, measured here: UOK124 Z-AUC)

c1cc2c(c(N3CCNCC3)c1)OCCO2
inactive: activity, negative = inhibition ([1]; parasite line A) 8.64% | activity, negative = inhibition ([1]; parasite line B) 11.7% | Potency (3D7) | Potency (7G8) | Potency (AA1029) | Potency (AS120) | Potency (ATS189) | Potency (ATS95) | Potency (C2A)
